Compound activity as filed in PubChem BioAssay.
A selection: hits, their analogues and other compounds. The true share with any hit is near 3.1%.
Vif-A3F inh = Vif-A3F binding inhibition | Potency, µM (titrated, usually from 46.1 µM) | AID 602313 | 390,000 tested, 0.2% active | HeLa A3F-eYFP + Vif (tagged APOBEC3F with the HIV-1 protein that degrades it), YFP fluorescence increase; further: nearly all actives have a fitted effect of over 65% in size
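HeLa cells stably expressing A3F-eYFP plus Vif, plated and incubated overnight at 37 deg C, then exposed to compounds overnight at 37 deg C. Blocked degradation read as raised yellow fluorescence (Ex 488/Em 500-530).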
VDR inh = vitamin D3 receptor (human) inhibition; P11473; VDR-SRC2-3 peptide fluorescence polarization, 2 h; Potency, µM, usual class: inhibitors; 400,000 tested, 0.93% active; AID 504847
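Signal is fluorescence polarization, reporting how far test compounds block the interaction of VDR with the SRC2-3 coregulator peptide after a 2 h room-temperature incubation.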
Vif-A3G inh = Vif-A3G binding inhibition; HeLa A3G-eYFP + Vif (tagged APOBEC3G with the HIV-1 protein that degrades it), YFP fluorescence, overnight; Q9HC16; 410,000 tested, 0.076% active; Potency, µM (top dose mostly 46.1 µM), usual class: inhibitors; further: nearly all actives have a fitted effect of over 60% in size
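Read-out is eYFP fluorescence (Ex 488/Em 500-530) from Vif-expressing HeLa A3G-eYFP cells; more signal means A3G escaped Vif-mediated degradation. Cells plated overnight, compound pinned in, incubated overnight at 37 deg C.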
PLK1 PBD block = blocks phosphopeptide binding to human PLK1 polo-box domain; Plk1 PBD binding of FITC phosphopeptide, fluorescence polarization; Potency, µM, usual class: inhibitors; 360,000 tested, 2.8% active; P53350; further: series mostly up to about 57 µM; nearly all actives have a fitted effect of over 65% in size
Target sequence (P53350 whole entry, looked up, the tested form may be a part): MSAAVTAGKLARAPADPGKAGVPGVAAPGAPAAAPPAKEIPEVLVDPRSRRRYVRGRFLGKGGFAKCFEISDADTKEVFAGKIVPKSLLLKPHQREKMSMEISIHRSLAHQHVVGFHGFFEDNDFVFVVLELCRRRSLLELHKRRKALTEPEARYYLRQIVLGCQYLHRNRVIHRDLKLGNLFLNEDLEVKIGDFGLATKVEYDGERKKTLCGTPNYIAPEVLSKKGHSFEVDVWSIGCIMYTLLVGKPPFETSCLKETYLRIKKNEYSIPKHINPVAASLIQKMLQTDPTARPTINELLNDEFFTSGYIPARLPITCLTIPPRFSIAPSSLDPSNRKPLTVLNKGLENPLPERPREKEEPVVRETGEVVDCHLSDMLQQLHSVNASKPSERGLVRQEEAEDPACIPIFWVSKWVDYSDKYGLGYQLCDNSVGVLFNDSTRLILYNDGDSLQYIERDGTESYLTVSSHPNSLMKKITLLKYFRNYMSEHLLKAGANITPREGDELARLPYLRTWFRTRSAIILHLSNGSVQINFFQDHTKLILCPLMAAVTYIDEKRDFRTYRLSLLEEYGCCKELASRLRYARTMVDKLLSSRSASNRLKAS
TSHR antagonist = human thyrotropin receptor antagonism. P16473. TSHR-expressing cells, TSH-stimulated cAMP HTRF, 2 h; hits give low values. activity change, negative = inhibition, % at 11.5 µM. 330,000 tested, 0.2% active. AID 504810;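 active means activity change below a set negative limit, meaning inhibition stronger than a set level, cut at about -70% in these data; inconclusive means activity change between two set negative limits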
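Cell-based HTRF cAMP assay; TSHR cells + compound, TSH EC80 (4nM final), 2 h, 37 deg C. Lysis with anti-cAMP cryptate and cAMP-d2, 30 min RT, read 665/620 nm.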
Each line names hits and unclear results; the compound was inactive in the other large screens; ! = not active in a repeat. Unless noted, the call rests on the fitted dose curve; in most records, active means well fitted curve in the direction sought with a large enough effect; inconclusive means small, poorly fitted or top-dose-only effect, or another doubt; inactive means no such curve, though single readings can be large; an effect the other way counts as inactive or inconclusive.

O=C(O)Cn1cc(/C=C2\C(=O)NC(=O)N(c3ccc(Br)cc3)C2=O)c2ccccc21	Vif-A3F inh inconclusive, VDR inh inconclusive, Vif-A3G inh inconclusive, PLK1 PBD block 3µM
CC(C)C[C@H](NC(=O)[C@H](Cc1ccccc1)NC(=O)CNC(=O)[C@@H](NC(=O)[C@@H](N)Cc1ccc(O)cc1)[C@H](C)O)C(=O)N[C@H](C(=O)O)[C@H](C)O	none (no result: Vif-A3F inh, Vif-A3G inh, PLK1 PBD block, TSHR antagonist)
COC(=O)c1cn(S(=O)(=O)c2ccccc2)c2ccccc12	Vif-A3F inh inconclusive
CCN1C(=O)NC(=O)/C(=C\c2cn(CC(=O)N3CCCCC3)c3ccccc23)C1=O	PLK1 PBD block inconclusive
CCN(CC)c1ccc(/C=C2\C(=O)NC(=O)N(Cc3ccco3)C2=O)cc1	VDR inh inconclusive, PLK1 PBD block inconclusive
CCN1C(=O)NC(=O)/C(=C\c2cn(CC(=O)O)c3ccccc23)C1=O	none (no result: Vif-A3F inh, VDR inh, Vif-A3G inh, PLK1 PBD block)
CCN(CC)/[N+]([O-])=N/O	none (no result: Vif-A3F inh, Vif-A3G inh, PLK1 PBD block, TSHR antagonist)
O=C1C(I)=CC(=C(c2cc(I)c(O)c(I)c2)c2ccccc2C(=O)O)C=C1I	VDR inh 35µM (no result: Vif-A3F inh, Vif-A3G inh, PLK1 PBD block, TSHR antagonist)
CCOC(=O)c1c(/N=C/C2C(=O)NC(=S)NC2=O)sc(C)c1C	none (no result: Vif-A3F inh, VDR inh, Vif-A3G inh, PLK1 PBD block)
C=CCN1C(=O)NC(=O)/C(=C/c2ccoc2)C1=O	PLK1 PBD block 8.4µM
Cc1ccc(CN2CCN(CC(=O)N3CCC4(CC3)OCCO4)C2=O)cc1	PLK1 PBD block 30µM
CCOC(=O)c1cc(C)sc1/N=C/C1C(=O)NC(=S)NC1=O	VDR inh inconclusive, PLK1 PBD block 5.3µM
O=C1NC(=S)NC(=O)C1=Cc1ccc(OCc2ccccc2)cc1	VDR inh 40µM, PLK1 PBD block 2.7µM (no result: TSHR antagonist)
CCC(C)C(=O)OC1C(O)C2C(CN3CC(C)CCC3[C@]2(C)O)C2C[C@]34O[C@@]5(O)C(OC(=O)C(C)(O)CC)CCC3(C)C5C(OC(C)=O)C(OC(C)=O)C4[C@@]21O (some centres not stated)	none (no result: Vif-A3F inh, Vif-A3G inh, PLK1 PBD block, TSHR antagonist)
Cc1ccc(N2C(=O)NC(=O)/C(=C\c3cn(CC(=O)O)c4ccccc34)C2=O)cc1	PLK1 PBD block 27µM
CCNN	none (no result: Vif-A3F inh, Vif-A3G inh, PLK1 PBD block, TSHR antagonist)
Cc1ccc(C2NC(=S)NC(c3ccc(C)cc3)C23C(=O)NC(=O)NC3=O)cc1 (configuration not stated)	none
O=C1NC(=O)C(Nc2ccccc2)C(=O)N1	VDR inh 25µM (no result: TSHR antagonist)
CCOC(=O)c1c(N)n(CCN2CCCCC2)c2nc3ccccc3nc12	none
ClC1=C(Cl)C(Cl)=C(Cl)C1=C/C=C/c1ccccc1	Vif-A3F inh inconclusive, Vif-A3G inh inconclusive
CCN(CC)C(=O)c1ccc(NC(=O)c2ccc(-c3nn(C)c(=O)c4ccccc34)cc2)cc1	PLK1 PBD block 30µM
COc1ccccc1-n1c(/C=C/c2ccc(O)cc2)nc2ccccc2c1=O	Vif-A3F inh 10µM
COc1ccc(OC)c(C2=NS(=O)(=O)N(C)C(C(=O)N3CCC4(CC3)OCCO4)=C2)c1	PLK1 PBD block 30µM
Cn1cc(C=C2C(=O)NC(=O)NC2=O)c2ccccc21	PLK1 PBD block 24µM
Cc1ccc2nc3sc(=O)sc3nc2c1	VDR inh 8.9µM (no result: Vif-A3F inh, Vif-A3G inh, PLK1 PBD block, TSHR antagonist)
O=Cc1c(C(=O)O)n(Cc2ccc(Cl)cc2)c2ccccc12	Vif-A3F inh 10µM, Vif-A3G inh inconclusive
C=CCN1C(=O)NC(=O)/C(=C/c2cccn2C)C1=O	PLK1 PBD block 30µM
Cc1cc2c(C(C)C)c(O)c(O)c(C=O)c2c(O)c1-c1c(C)cc2c(C(C)C)c(O)c(O)c(C=O)c2c1O	VDR inh 6.3µM, TSHR antagonist -80! (no result: Vif-A3F inh, PLK1 PBD block)
O=C1NC(=O)C(=Cc2coc3ccccc3c2=O)C(=O)N1	VDR inh inconclusive, PLK1 PBD block 11µM
CCC1CN2CCC1CC2C(O)c1ccnc2ccc(OC)cc12 (configuration not stated)	none (no result: Vif-A3F inh, Vif-A3G inh, PLK1 PBD block, TSHR antagonist)
Cc1ccc(CN2CCSc3ccc(C(=O)N4CCC5(CC4)OCCO5)cc32)cc1	none
Cc1nc2ccc(P(=O)(O)O)cc2s1	none (no result: Vif-A3F inh, VDR inh, Vif-A3G inh, PLK1 PBD block)
O=C1NC(=O)N(c2ccccc2F)C(=O)/C1=C/c1cn(CC(=O)N2CCOCC2)c2ccccc12	VDR inh inconclusive, PLK1 PBD block 4.7µM
CN(C)C(=O)Nc1ccc(-n2nc(C(C)(C)C)oc2=O)c(Cl)c1	none (no result: Vif-A3F inh, Vif-A3G inh, PLK1 PBD block, TSHR antagonist)
